Measured values taken from PubChem BioAssay.
Some of the results follow. Calls of active or inactive are those of the source. Cut-off read from the data, not from the text of the source, unless noted: active = activation above about 8.9%; inactive = the rest.

Legend:
[1] = target: Galanin receptor type 2 (Homo sapiens) (UniProt O43603); assay: GALR2 antagonists, retest of hits, confirmation, cell-based (AID 866; in the data active = inhibition above about 27%;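 note: cells stimulated with galanin at about its EC80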); conditions: GALR2-expressing cells, antagonist mode, at 4 µM, hits give high values
Galanin receptor type 2 (Homo sapiens), sequence (O43603 whole entry, looked up): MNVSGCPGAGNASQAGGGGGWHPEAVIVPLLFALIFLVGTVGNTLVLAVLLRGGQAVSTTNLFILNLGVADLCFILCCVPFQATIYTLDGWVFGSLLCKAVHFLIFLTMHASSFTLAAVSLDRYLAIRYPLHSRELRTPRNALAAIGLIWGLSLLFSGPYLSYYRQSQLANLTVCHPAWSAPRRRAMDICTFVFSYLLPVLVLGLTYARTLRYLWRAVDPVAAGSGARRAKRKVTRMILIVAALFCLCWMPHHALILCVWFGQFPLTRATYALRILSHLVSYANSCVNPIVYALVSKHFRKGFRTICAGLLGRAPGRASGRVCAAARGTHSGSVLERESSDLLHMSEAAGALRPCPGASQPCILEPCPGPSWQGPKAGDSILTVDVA

[2] = inhibitors of NFAT-driven beta-lactamase reporter, confirmation, counter-screen for GALR2 antagonist project, CHO NFAT-bla cells, FRET readout (AID 867;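 active = inhibition above the mean inhibition across tested compounds plus 3 SD, cut at about 27% in these data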;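 note: 0% = 500 nM thapsigargin stimulated wells and 100% = unstimulated BSA only wells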); conditions: thapsigargin-stimulated, at 4.2 µM, hits give high values
[3] = tested on: TLR4-MyD88 interaction (human), BLA complementation; assay: TLR4-MyD88 association inhibitors, retest, confirmation, cell-based, HeLa CL3-4, BLA complementation, FRET ratio (AID 941;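 active = mean inhibition across three repeat runs above about 25% carried over from the earlier screen, limit read from the data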;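 note: plate controls were DMSO only for no effect and clavulanic acid blocking BLA at full dose for full effect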); conditions: CCF4 FRET ratio, at 8.4 µM, hits give high values
[4] = inhibitors of full-length beta-lactamase reporter, confirmation, artefact control for TLR4-MyD88 binding inhibitor project, cell-based, HeLa, full-length BLA, CCF4 FRET ratio (AID 1237;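 active = mean inhibition over three repeats above about 26% taken from the earlier screen, limit read from the data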;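 note: HeLa cells stably expressing beta-lactamase reporter as counterscreen for TLR4-MyD88 inhibitors; 0% = DMSO and 100% = clavulanic acid full inhibition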); conditions: at 8.4 µM, hits give high values
[5] = target: Serine protease HTRA1 (Homo sapiens) (UniProt Q92743); assay: HTRA1 protease inhibitors, retest, confirmation, biochemical, fluorescence polarization (AID 540248;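 active = mean inhibition over three repeats above a set limit taken from the earlier primary screen, cut at about 37% in these data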;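 note: 0% = HTRA1 with DMSO and 100% = wells lacking HTRA1; inhibitors block probe binding so polarization drops and inhibition rises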); conditions: recombinant HTRA1, FP-rhodamine activity-based probe, at 5.96 µM, hits give high values
[6] = target: Sphingosine 1-phosphate receptor 4 (Homo sapiens) (UniProt O95977); assay: S1P4 receptor antagonists, human, confirmation, cell-based (AID 1524; in the data active = inhibition above about 30%); conditions: S1P4-expressing cell line, antagonist mode, reporter read-out; at 4.98 µM; hits give high values
Sphingosine 1-phosphate receptor 4 (Homo sapiens), sequence (O95977 whole entry, looked up): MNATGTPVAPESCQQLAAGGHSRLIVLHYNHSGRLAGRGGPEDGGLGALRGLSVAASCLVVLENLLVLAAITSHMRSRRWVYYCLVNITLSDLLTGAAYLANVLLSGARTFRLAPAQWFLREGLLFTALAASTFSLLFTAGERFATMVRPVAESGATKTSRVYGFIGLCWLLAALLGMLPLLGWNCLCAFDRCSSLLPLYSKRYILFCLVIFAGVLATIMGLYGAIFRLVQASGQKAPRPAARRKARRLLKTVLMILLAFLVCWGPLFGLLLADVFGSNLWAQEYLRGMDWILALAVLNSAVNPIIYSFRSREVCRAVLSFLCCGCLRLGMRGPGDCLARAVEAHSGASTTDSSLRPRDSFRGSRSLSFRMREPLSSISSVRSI

[7] = target: Sphingosine 1-phosphate receptor 1 (Homo sapiens) (UniProt P21453); assay: S1P1 receptor antagonists, human, counter-screen for S1P4 antagonist project, cell-based (AID 1564; in the data active = inhibition above about 40%;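 note: receptor stimulated with S1P near its EC80; 0% = agonist stimulated wells and 100% = vehicle only wells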); conditions: cell-based S1P1 antagonist counterscreen, at 4.98 µM, hits give high values
Sphingosine 1-phosphate receptor 1 (Homo sapiens), sequence (P21453 whole entry, looked up): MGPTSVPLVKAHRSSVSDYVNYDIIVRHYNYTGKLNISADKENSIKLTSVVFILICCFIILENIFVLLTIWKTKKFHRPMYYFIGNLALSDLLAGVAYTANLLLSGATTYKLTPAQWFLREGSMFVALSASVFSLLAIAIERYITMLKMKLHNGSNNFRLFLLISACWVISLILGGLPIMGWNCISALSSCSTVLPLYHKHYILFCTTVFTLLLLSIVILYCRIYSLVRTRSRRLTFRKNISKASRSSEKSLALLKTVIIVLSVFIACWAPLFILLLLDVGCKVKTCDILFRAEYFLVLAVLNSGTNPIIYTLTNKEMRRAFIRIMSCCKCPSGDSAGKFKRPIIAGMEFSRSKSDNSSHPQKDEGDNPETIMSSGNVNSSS

[8] = target: Protein-arginine deiminase type-4 (Homo sapiens) (UniProt Q9UM07); assay: human PAD4 inhibitors, confirmation, biochemical, fluorescence polarization (AID 488796;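 active = mean inhibition across replicates above the hit cutoff set by the earlier primary screen, cut at about 15% in these data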;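 note: inhibitors block active-site labeling by the probe so polarization falls; 0% = PAD4 with probe and DMSO and 100% = probe without PAD4 enzyme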); conditions: recombinant PAD4, RCA probe fluorescence polarization; at 6.36 µM; hits give high values
Protein-arginine deiminase type-4 (Homo sapiens), sequence (Q9UM07 whole entry, looked up): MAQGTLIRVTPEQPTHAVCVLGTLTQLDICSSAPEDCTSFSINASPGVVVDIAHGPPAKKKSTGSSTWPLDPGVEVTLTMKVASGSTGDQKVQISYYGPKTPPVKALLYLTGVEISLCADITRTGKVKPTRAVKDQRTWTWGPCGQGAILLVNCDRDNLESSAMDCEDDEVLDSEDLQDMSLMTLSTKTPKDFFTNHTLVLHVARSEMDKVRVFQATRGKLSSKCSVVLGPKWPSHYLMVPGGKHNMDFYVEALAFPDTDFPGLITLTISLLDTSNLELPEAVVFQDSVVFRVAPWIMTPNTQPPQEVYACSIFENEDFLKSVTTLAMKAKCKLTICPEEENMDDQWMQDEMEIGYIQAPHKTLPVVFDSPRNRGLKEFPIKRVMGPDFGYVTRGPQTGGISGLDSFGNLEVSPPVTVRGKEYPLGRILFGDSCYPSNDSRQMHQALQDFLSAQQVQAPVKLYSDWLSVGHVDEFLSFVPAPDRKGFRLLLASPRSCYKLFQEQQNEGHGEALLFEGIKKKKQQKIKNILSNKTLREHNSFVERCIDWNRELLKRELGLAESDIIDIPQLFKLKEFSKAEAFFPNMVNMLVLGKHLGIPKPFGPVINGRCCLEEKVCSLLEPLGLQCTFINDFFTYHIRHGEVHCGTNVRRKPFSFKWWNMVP

[9] = target: Toll-like receptor 9 (Homo sapiens) (UniProt Q9NR96); assay: TLR9-MyD88 association inhibitors, retest, confirmation, cell-based, CHO, BLA complementation, fluorescence, triplicate (AID 540250;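 active = mean inhibition across three repeats above about 21% taken from the earlier screen, limit read from the data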;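 note: blue over green emission ratio reports constitutive TLR9 MyD88 association via BLA complementation; 0% = DMSO vehicle wells and 100% = clavulanate BLA inhibitor wells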); conditions: CCF4 FRET ratio, at 4.98 µM, hits give high values
Toll-like receptor 9 (Homo sapiens), sequence (Q9NR96 whole entry, looked up): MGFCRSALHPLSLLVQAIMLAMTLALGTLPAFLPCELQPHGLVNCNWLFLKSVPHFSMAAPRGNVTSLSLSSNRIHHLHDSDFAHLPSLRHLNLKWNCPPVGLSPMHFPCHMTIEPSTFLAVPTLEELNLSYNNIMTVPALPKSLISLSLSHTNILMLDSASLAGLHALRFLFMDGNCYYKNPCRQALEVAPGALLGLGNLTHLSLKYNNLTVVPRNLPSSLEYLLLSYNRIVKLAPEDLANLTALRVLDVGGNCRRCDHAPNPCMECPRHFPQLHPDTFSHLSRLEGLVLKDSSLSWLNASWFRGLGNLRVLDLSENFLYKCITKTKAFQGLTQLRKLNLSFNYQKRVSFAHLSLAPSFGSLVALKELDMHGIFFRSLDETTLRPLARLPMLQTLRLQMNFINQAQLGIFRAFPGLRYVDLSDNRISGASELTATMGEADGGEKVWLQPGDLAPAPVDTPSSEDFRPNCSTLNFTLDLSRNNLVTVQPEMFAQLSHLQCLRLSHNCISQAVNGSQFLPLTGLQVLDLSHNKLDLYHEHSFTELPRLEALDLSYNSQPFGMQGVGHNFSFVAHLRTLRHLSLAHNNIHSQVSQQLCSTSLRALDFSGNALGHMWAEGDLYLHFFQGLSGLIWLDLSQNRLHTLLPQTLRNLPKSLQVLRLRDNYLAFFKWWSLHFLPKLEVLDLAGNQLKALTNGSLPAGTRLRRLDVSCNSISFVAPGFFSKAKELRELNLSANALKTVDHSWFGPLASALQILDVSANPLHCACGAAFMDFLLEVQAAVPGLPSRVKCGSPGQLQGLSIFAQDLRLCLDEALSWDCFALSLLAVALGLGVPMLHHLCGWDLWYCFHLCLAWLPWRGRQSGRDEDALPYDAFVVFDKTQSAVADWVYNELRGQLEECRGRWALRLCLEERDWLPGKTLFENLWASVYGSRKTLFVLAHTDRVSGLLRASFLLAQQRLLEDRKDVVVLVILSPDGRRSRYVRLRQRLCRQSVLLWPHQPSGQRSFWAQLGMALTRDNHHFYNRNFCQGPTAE

[10] = beta-lactamase reporter inhibitors in CHO cells, artefact control for TLR9-MyD88 binding inhibitor project, cell-based, fluorescence (AID 540251;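 active = mean inhibition above a 50% cutoff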;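 note: counterscreen of TLR9-MyD88 hits on CMV-driven BLA in CHO-K1 cells; 0% = DMSO alone and 100% = clavulanate blocking BLA; higher means less blue over green ratio so more BLA blockade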); conditions: CHO-BLA cells, CCF4 FRET ratio, at 4.98 µM, hits give high values
[11] = CHO cell viability loss – luminescence, single concentration, cytotoxicity control for TLR9-MyD88 binding inhibitor project (AID 588336; in the data active = inhibition above about 11%); conditions: TLR9-MyD88 CHO cells cytotoxicity, at 4.98 µM, hits give high values
[12] = target: Receptor-interacting serine/threonine-protein kinase 2 (Homo sapiens) (UniProt O43353); assay: NOD2-RIPK2 binding disruptors, retest, confirmation, fluorescence, CHO cells, BLA complementation, triplicate (AID 624370;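 active = mean inhibition across replicates above a set limit taken from the earlier primary screen, cut at about 21% in these data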;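 note: 0% = DMSO-only wells and the high end = clavulanate BLA-blocked wells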); conditions: CCF4 FRET, at 4.98 µM, hits give high values
Receptor-interacting serine/threonine-protein kinase 2 (Homo sapiens), sequence (O43353 whole entry, looked up): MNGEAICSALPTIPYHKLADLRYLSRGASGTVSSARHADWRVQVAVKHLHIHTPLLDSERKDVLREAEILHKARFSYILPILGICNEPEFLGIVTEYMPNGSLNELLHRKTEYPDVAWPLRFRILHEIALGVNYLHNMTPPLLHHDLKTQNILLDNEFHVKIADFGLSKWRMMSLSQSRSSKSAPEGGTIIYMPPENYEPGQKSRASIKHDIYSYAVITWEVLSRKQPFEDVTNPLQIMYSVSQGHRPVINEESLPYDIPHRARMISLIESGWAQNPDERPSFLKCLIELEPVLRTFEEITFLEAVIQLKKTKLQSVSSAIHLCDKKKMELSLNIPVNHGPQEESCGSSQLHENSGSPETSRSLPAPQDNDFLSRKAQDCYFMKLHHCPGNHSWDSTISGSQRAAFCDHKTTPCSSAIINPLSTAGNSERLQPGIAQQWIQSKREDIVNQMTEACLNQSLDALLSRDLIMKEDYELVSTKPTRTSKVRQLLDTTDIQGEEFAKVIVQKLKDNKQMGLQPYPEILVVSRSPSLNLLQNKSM

[13] = beta-lactamase reporter inhibitors in CHO cells, confirmation, artefact control for NOD2-RIPK2 interaction inhibitor project, cell-based, CHO-K1 CMV-bla, CCF4 FRET, fluorescence (AID 624371;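 active = mean inhibition above the low-control mean inhibition plus three low-control SD, cut at about 11% in these data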;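 note: 0% = DMSO only wells and 100% = clavulanate high control wells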); conditions: CCF4 FRET ratio, counterscreen, at 4.98 µM, hits give high values
[14] = target: Photoreceptor-specific nuclear receptor (Homo sapiens) (UniProt Q9Y5X4); assay: NR2E3 agonist confirmation in cells, cell-based, luminescence, CHO-S two-hybrid (AID 624378;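 active = average inhibition above a cutoff equal to the mean inhibition of all tested compounds plus one SD, cut at about 70% in these data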;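 note: 0% = DMSO in NR2E3 cells and 100% = DMSO in cells lacking NR2E3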); conditions: CHO-S mammalian two-hybrid NR2E3-NCOR, luciferase luminescence; at 3.98 µM; hits give high values
[15] = GAL4-VP16 reporter modulators, confirmation, counter-screen for NR2E3 agonist project, cell-based, luminescence, CHO-S, high throughput (AID 624379;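 active = mean inhibition above a cutoff equal to the average over all tested compounds plus one standard deviation, cut at about 70% in these data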;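 note: luciferase from a UAS reporter driven by GAL4-VP16 transactivation; 0% = DMSO with VP16-transfected cells and 100% = DMSO with cells lacking VP16; higher means less reporter light so more repression of VP16 activity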); conditions: CHO-S GAL4-VP16 luciferase reporter, at 3.98 µM, hits give high values
[16] = StAR promoter reporter inhibitors, counter-screen for LRH-1 inverse agonist project, cell-based, luminescence, high throughput (AID 651611; in the data active = inhibition above about 28%); conditions: StAR promoter luciferase reporter counterscreen, at 3.6 µM, hits give high values
[17] = target: Nuclear receptor subfamily 5 group A member 2 (Homo sapiens) (UniProt O00482); assay: LRH-1 (NR5A2) inverse agonists, retest, confirmation, cell-based, luminescence (AID 651613; in the data active = inhibition above about 42%;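 note: HEK293T cells co-transfected with LRH-1 and StAR promoter luciferase reporter; 0% = vehicle wells and 100% = parental cells lacking receptor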); conditions: cell-based LRH-1 luciferase reporter, inverse agonism; at 3.6 µM; hits give high values
[18] = target: Steroidogenic factor 1 (Homo sapiens) (UniProt Q13285); assay: SF1 (NR5A1) inverse agonists, counter-screen for LRH-1 inverse agonist project, cell-based, luminescence, high throughput (AID 651614; in the data active = inhibition above about 44%;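 note: cells cotransfected with StAR promoter reporter and SF1 expression vector; 0% = vehicle on cells with receptor and 100% = vehicle on cells lacking receptor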); conditions: cell-based SF1 luciferase reporter, at 3.6 µM, hits give high values
Steroidogenic factor 1 (Homo sapiens), sequence (Q13285 whole entry, looked up, the tested form may be a part): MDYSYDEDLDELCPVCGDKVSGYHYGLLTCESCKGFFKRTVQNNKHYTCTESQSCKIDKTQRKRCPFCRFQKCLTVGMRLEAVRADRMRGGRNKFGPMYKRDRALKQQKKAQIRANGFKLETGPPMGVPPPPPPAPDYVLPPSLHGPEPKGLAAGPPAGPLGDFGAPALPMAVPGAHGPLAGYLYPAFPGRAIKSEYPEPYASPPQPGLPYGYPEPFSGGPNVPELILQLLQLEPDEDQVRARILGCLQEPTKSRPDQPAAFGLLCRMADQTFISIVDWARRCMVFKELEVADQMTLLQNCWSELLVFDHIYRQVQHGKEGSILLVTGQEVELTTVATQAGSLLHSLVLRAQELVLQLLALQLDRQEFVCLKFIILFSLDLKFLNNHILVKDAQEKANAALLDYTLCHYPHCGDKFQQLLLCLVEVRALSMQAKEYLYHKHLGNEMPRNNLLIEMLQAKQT

[19] = VP16 transactivation reporter inhibitors, counter-screen for LRH-1 inverse agonist project, cell-based, luminescence, high throughput (AID 651615; in the data active = inhibition above about 33%); conditions: Gal4-VP16 luciferase reporter cells, at 3.6 µM, hits give high values
[20] = tested on: transactivating tegument protein VP16 (Human herpesvirus 1); assay: VP16 transactivation reporter inhibitors, counter-screen for SRC2 inhibitor project, cell-based, luminescence, single concentration (AID 652007; in the data active = inhibition above about 36%); conditions: cell-based VP16 transactivation luciferase reporter, at 8.9 µM, hits give high values
[21] = target: Nuclear receptor coactivator 2 (Homo sapiens) (UniProt Q15596); assay: SRC2 coactivator transcriptional activity inhibitors, confirmation, cell-based, luminescence, HEK293, triplicate (AID 652008;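 active = mean inhibition above 46.5%, the solvent-only control mean plus 3 SD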;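 note: 0% = DMSO-treated cells and 100% = Gossypol at 36 µM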); conditions: HEK293 GAL4-SRC2 luciferase reporter, at 8.9 µM, hits give high values
[22] = Gal4-VP16 luciferase reporter inhibitors, counter-screen for COUP-TFII antagonist project, cell-based, luminescence, HEK293 (AID 687007; in the data active = inhibition above about 13%); conditions: at 8.5 µM, hits give high values
[23] = target: COUP transcription factor 2 (Homo sapiens) (UniProt P24468); assay: NR2F2 transcriptional activity inhibitors, confirmation, cell-based, luciferase reporter, HEK293, triplicate (AID 687008;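 active = mean inhibition over three repeats above a set limit taken from the earlier primary screen, cut at about 38% in these data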;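 note: 100% = cells given the luciferase reporter alone without the COUP-TF2 vector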); conditions: HEK293 NGFI-A luciferase reporter, luminescence; at 8.5 µM; hits give high values
COUP transcription factor 2 (Homo sapiens), sequence (P24468 whole entry, looked up): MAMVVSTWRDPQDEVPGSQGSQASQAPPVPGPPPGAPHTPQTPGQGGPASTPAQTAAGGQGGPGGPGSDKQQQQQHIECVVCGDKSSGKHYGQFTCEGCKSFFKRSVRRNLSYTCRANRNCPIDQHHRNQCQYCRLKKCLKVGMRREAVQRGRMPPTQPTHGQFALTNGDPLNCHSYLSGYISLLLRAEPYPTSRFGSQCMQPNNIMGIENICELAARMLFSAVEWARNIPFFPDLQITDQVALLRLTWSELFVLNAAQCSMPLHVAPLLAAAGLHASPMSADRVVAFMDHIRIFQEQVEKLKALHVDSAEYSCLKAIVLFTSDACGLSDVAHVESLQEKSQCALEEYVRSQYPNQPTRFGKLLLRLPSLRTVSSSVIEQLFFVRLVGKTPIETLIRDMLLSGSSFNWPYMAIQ

[24] = target: (Lyso)-N-acylphosphatidylethanolamine lipase (Mus musculus) (UniProt Q8VD66); assay: ABHD4 inhibitors, retest, confirmation, biochemical, fluorescence polarization, mouse (AID 720658;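 active = mean inhibition across replicates above the hit cutoff set in the primary screen, cut at about 30% in these data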;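 note: 0% = wild-type ABHD4 with DMSO and 100% = catalytically dead S159A mutant with DMSO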); conditions: purified mABHD4, FP-Rh probe fluorescence polarization; at 8.92 µM; hits give high values
(Lyso)-N-acylphosphatidylethanolamine lipase (Mus musculus), sequence (Q8VD66 whole entry, looked up): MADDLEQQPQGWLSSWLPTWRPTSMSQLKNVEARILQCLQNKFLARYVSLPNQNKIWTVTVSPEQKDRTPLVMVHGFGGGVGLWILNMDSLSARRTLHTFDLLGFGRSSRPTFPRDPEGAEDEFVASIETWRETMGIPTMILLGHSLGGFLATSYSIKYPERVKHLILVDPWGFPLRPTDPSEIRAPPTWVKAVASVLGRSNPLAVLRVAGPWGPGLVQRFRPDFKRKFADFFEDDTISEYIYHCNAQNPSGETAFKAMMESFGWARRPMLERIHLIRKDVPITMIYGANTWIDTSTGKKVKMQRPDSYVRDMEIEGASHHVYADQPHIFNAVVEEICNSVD

[25] = tested on: HIV-1 integrase (multimerization); assay: HIV-1 IN multimer formation enhancers, counter-screen for LEDGF/p75 integration inhibitor project, biochemical, TR-FRET (AID 1053131); conditions: TR-FRET HIV-1 integrase multimerization, at 7.7 µM, hits give high values
[26] = TR-FRET optical interference artefacts, confirmation, artefact control for LEDGF/p75-dependent integration inhibitor project, biochemical, HIV-1 IN multimerization (AID 1053135;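 active = inhibition above the mean over all tested compounds plus 3 SD, which no compound reached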;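 note: 0% = integrase with antibodies and DMSO and 100% = antibodies without integrase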); conditions: TR-FRET optical interference counterscreen, at 7.7 µM, hits give high values
[27] = tested on: HIV-1 integrase / human LEDGF/p75 complex; assay: inhibitors of HIV-1 IN-LEDGF/p75 DNA integration, confirmation, biochemical, TR-FRET (AID 1053136; in the data active = inhibition above about 14%); conditions: TR-FRET LEDGF/p75-dependent HIV-1 integration, at 3.7 µM, hits give high values
[28] = growth loss of phage-infected RecBCD+ E. coli, confirmation, RecBCD inhibitor project, absorbance, E. coli V66, T4 gene 2 phage (AID 651982;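 active = mean inhibition over triplicates exceeding the hit threshold derived in the original primary screen, cut at about 11% in these data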); conditions: E. coli V66 + T4 2- phage, growth OD; at 11.9 µM; hits give high values
[29] = E. coli viability inhibition, counter-screen for RecBCD inhibitor project, absorbance, high throughput (AID 651983; in the data active = inhibition above about 20%;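 note: E. coli strain V66 grown with compound alone and no phage infection; 0% = bacteria with DMSO vehicle only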); conditions: absorbance (OD) growth, at 11.9 µM, hits give high values
[30] = growth loss of phage-infected AddAB-carrying E. coli, confirmation, counter-screen for RecBCD inhibitor project, absorbance, E. coli V3065, T4 phage (AID 651984;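 active = mean inhibition above the solvent-only control wells' mean plus 3 SD, cut at about 22% in these data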;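 note: higher means less bacterial growth from phage killing when AddAB is blocked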); conditions: E. coli expressing H. pylori AddAB + T4 phage, OD growth; at 11.9 µM; hits give high values; gene 2 mutant T4, recBCD-deleted host
[31] = compounds interfering with TAMRA-BSA probe, counter-screen for TCR-CD3 interaction inhibitor project, biochemical, fluorescence, TAMRA-labeled BSA (AID 652035; in the data active = inhibition above about 23%;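 note: 0% = buffer low control and 100% = reference high control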); conditions: TAMRA-labeled BSA probe fluorescence counterscreen; at 9.4 µM; hits give high values
[32] = tested on: T-cell receptor (TCR)-CD3 interaction, human; assay: TCR-CD3 interaction inhibitors, retest, confirmation, biochemical, fluorescence, TAMRA-labeled TCR probe (AID 652036; in the data active = inhibition above about 19%); conditions: TAMRA-labeled TCR probe fluorescence binding assay; at 9.4 µM; hits give high values
[33] = STAT1 signaling activators, confirmation, cell-based, HTS, luciferase reporter (AID 1262;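 active = activation above a set limit carried over from the earlier primary STAT1 screen, cut at about 140% in these data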;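 note: simple ratio to median IFN-gamma plus DMSO wells so 0% means no light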); conditions: NIH 3T3 STAT1-luciferase reporter, IFN-gamma potentiation, luminescence; at 5.7 µM; hits give high values; 100% = IFN-gamma EC80 alone, no compound
[34] = NF-kB reporter activators, TNF-alpha stimulated, counter-screen for STAT1 activator project, cell-based, HEK293T, luciferase luminescence (AID 1306;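 active = activation above the mean of solvent-only control wells plus 3 SD, set per campaign, cut at about 130% in these data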;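 note: TNF-alpha given at a submaximal dose yielding about 80% of full reporter signal; values are well signal over median control so 100% means no change and 0% no light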); conditions: at 5.7 µM, hits give high values, 100% = TNF-alpha with vehicle only
[35] = target: Signal transducer and activator of transcription 3 (Homo sapiens) (UniProt P40763); assay: STAT3 reporter activation by STAT1 hits, confirmation, counter-screen for STAT1 activator project, U3A cells, luciferase, luminescence (AID 1316;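 active = activation above the solvent-only control well mean plus 3 SD, set per plate batch, cut at about 110% in these data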;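 note: 0% = no luminescence and 100% = median IL-6 plus DMSO wells; higher means more STAT3 reporter activation so hits are non-selective activators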); conditions: IL-6, luminescence, at 5.7 µM, hits give high values, 100 = IL-6 alone, no compound effect, cells lack STAT1

CCc1ccc2c(c1)C1(NN=C(c3ccccc3)S1)C(=O)N2 (configuration not stated)
active: inhibition [5] 63.9%
inactive: inhibition [1] 24.4% | inhibition [2] 24.7% | inhibition [3] 13.3% | inhibition [4] 19.7%

O=C(Nc1ccccc1Cl)/C(Cl)=C(\Cl)S(=O)c1ccccc1 (configuration not stated)
inactive: inhibition [3] 11.5% | inhibition [4] 14.5% | inhibition [7] 39.3% | inhibition [8] 14.2% | inhibition [10] 24.5% | inhibition [15] 47.4%
active: inhibition [6] 117% | inhibition [9] 39.3% | inhibition [11] 96.4% | inhibition [12] 78.8% | inhibition [13] 37.3% | inhibition [14] 90.1% | inhibition [16] 57.7% | inhibition [17] 88.7% | inhibition [18] 80.1% | inhibition [19] 80.8% | inhibition [20] 94.7% | inhibition [21] 95.9% | inhibition [22] 78.8% | inhibition [23] 101%

CCN(CC)CCCC(C)n1c2nc(=O)[nH]c(=O)c-2nc2cc(Cl)ccc21 (configuration not stated)
inactive: inhibition [9] 12.3% | inhibition [10] 14.8% | inhibition [11] -0.12% | activation [25] 2.04% | inhibition [26] -7.01%
active: inhibition [12] 38.1% | inhibition [13] 40% | inhibition [24] 44.4% | inhibition [27] 59.8%

O=C(NNC(=O)c1ccccc1O)c1ccccc1O
active: inhibition [28] 25.8% | inhibition [29] 26.4% | inhibition [30] 38.9% | inhibition [32] 37.8% | inhibition [27] 62.9%
inactive: inhibition [31] 2.97% | activation [25] 0.99% | inhibition [26] -4.93%

Cc1ccc(S(=O)(=O)/N=C2\C=C(NS(=O)(=O)c3ccc(C)cc3)C(=O)c3ccccc32)cc1
active: inhibition [24] 60.6%
inactive: activation [25] -1.1% | inhibition [26] 5.59% | inhibition [27] 12%

CC(=O)Nc1cccc(-c2cnc3ccccc3n2)c1
inactive: activation (% of control) [34] 126% | activation (% of control) [35] 101%
active: activation (% of control) [33] 165%

COc1ccc(-n2ncc3c(N4CCCc5ccccc54)ncnc32)cc1
active: activation (% of control) [33] 209% | activation (% of control) [34] 139% | activation (% of control) [35] 112%

Cc1ccc(Cc2cnc(N)s2)o1
inactive: inhibition [31] 0.16% | inhibition [32] 2.57% | activation [25] 6.28% | inhibition [26] -22.6% | inhibition [27] 10.6%
